Test [1] is described as follows: qHTS Assay for Identifying Gametocytocidal Compounds (AID 743244).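 As to max response: actives lower the fluorescent signal which means gametocytes are killed.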 The settings on record: P. falciparum 3D7 stage III-V gametocytes, alamarBlue, 72 h; max response: hits give low values. Summed up: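 Viability read-out was resazurin reduction (alamarBlue, 24 h) measured at Ex 525/Em 598 nm. Beforehand, late-stage (III-V) 3D7 P. falciparum gametocytes at 20,000 cells/well were incubated with compound 72 h at 37C under 5% CO2.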
A general note: Quantitative high-throughput screening tests each substance at several concentrations.

The nature of test [2]: qHTS assay to identify small molecule inhibitors of chordoma cells - UCH-1 (AID 1259355). Also: nearly all actives have a fitted effect of over 55% in size. As to Potency: series mostly up to about 46 µM. Summed up:
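Screening used approved and investigational drugs in 15-point titration against 800 seeded cells per well. A fixed combination of auranofin with camptothecin, doxorubicin, rubitecan and topotecan followed compound addition, and growth was scored by CellTiter-Glo after 48hr.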

Test [3] in a line: qHTS assay to identify small molecule inhibitors of chordoma cells - UCH-2 (AID 1259356).
The nature of test [4]: P-glycoprotein substrates identified in KB-8-5-11 adenocarcinoma cell line, qHTS therapeutic library screen (AID 1346987). Also: nearly all actives have a fitted effect of over 65% in size. A digest of the protocol:
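Human cervical adenocarcinoma KB-8-5-11 cells, selected in colchicine to over-express P-gp and assayed without it, were exposed for 72 h to titrated compounds. An ATP-based luminescent viability signal gave AC50.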

Structures are written as SMILES. Values joined by “and” are separate entries in the source; they are usually repeats but may differ in a detail not shown here. Identical values can stand only once. Results filed as inconclusive are left out. Unmarked numbers belong to inactive results. Active and inactive are the calls of the source. Calls follow the shape of the dose curve; as a rule, active = well fitted curve in the direction sought with a large enough effect; inconclusive = small, poorly fitted or top-dose-only effect, or another doubt; inactive = no such curve, though single readings can be large; an effect the other way counts as inactive or inconclusive.
% is scaled to controls: 0 for no effect and ±100 for the full control effect; potency is read from the fitted curve at half-maximal effect.

Consider `O=C(OCCN1CCCCC1)C(O)(c1ccccc1)c1ccccc1`, for which, in test [1], the max response is 6.84%. For the same compound, the Potency result in test [2], in test [3] and in test [4] was “inactive” throughout.
Regarding `CC(=O)OCC(=O)[C@H]1CC[C@H]2[C@@H]3CC[C@H]4C[C@H](O)CC[C@]4(C)[C@H]3C(=O)C[C@]12C`, in test [1], the max response is 11.4%. Further, the Potency result in test [2], in test [3] and in test [4] was “inactive” in each case.
With `CC1(C)S[C@@H]2[C@H](N)C(=O)N2[C@H]1C(=O)O`, in test [1], the max response is -4.29%. In addition, the Potency result in test [2], in test [3] and in test [4] was “inactive” in each case.
On to `CCNC1(c2cccs2)CCCCC1=O` (stereo unspecified), for which the max response in test [1] was -0.213%. For the same compound, the Potency result in test [2], in test [3] and in test [4] was “inactive” in each case.
Take `CCC(C)(S(=O)(=O)CC)S(=O)(=O)CC`: in test [1], the max response was 7.4%. Also, the Potency entry in test [2], in test [3] and in test [4] was “inactive” in each case.
For `CCC(=O)O[C@@](Cc1ccccc1)(c1ccccc1)[C@@H](C)CN(C)C`, the max response in test [1] is 5.87%. Also, the Potency result in test [2], in test [3] and in test [4] was “inactive” in each case.
With `CCOC(=O)/C=C(C)/C=C/C[C@@H](C)CCCC(C)C`, the max response in test [1] was 10.1%. Besides, the Potency result in test [2], in test [3] and in test [4] was “inactive” each time.
As for `C[C@]12CC[C@H](O)C[C@H]1CC[C@@H]1[C@@H]2CC[C@]2(C)[C@@H](c3ccc(=O)oc3)C[C@H]3O[C@]132`, the max response in test [1] is 10.6%. The Potency in test [2] is 6.31 µM [with auranofin plus four topoisomerase inhibitors] (active); in test [3], 6.51 µM (active); in test [4], 1.84 µM (active).
`CC[C@H]1[C@@H]2C[C@H]3[C@@H]4N(C)c5ccccc5[C@]45C[C@@H](C2[C@H]5O)N3[C@@H]1O` (stereo partly specified): in test [1], the max response was 7.56%. The Potency result in test [2], in test [3] and in test [4] was “inactive” each time.
As to `CN1CCCC(=C(c2cccs2)c2cccs2)C1`, the max response in test [1] was -3.64%. In addition, the Potency result in test [2], in test [3] and in test [4] was “inactive” in each case.
As to `COc1ccc(OC)c([C@@H](O)[C@H](C)N)c1`, the max response in test [1] is 0.514%. For the same compound, the Potency entry in test [2], in test [3] and in test [4] was “inactive” each time.
For the compound `OC(c1ccccc1)(c1ccccc1)C1CN2CCC1CC2` (stereo unspecified), the max response in test [1] was -14.7%. Further, the Potency entry in test [2], in test [3] and in test [4] was “inactive” each time.
Take `CC(C)(O)[C@@H]1[C@H]2OC(=O)[C@@H]1[C@]1(O)C[C@H]3O[C@]34C(=O)O[C@H]2[C@]14C`: the max response in test [1] is -7.5% and 15.4%. For the same compound, the Potency result in test [2], in test [3] and in test [4] was “inactive” in each case.
`Oc1cccc[c]1[Hg][Cl]`: the Potency in test [1] is 1.78 µM (active); in test [2], 15.8 µM [with auranofin plus four topoisomerase inhibitors] (active); in test [3], 13 µM (active); in test [4], 5.17 µM (active).
Consider `CC(=O)Oc1ccc2c3c1O[C@H]1[C@@H](OC(C)=O)C=C[C@H]4[C@@H](C2)N(C)CC[C@@]341`, for which the max response in test [1] was 1.05% and 0.272%. Also, the Potency result in test [2], in test [3] and in test [4] was “inactive” in each case.
Consider `CCC1(c2ccccc2)C(=O)NC(=O)N(C)C1=O` (stereo unspecified), for which the max response in test [1] is -0.22%. The Potency entry in test [2], in test [3] and in test [4] was “inactive” throughout.
Take `COC1=CC=C2[C@H]3Cc4ccc(OC)c5c4[C@@]2(CCN3C)[C@H]1O5`: in test [1], the max response is 13.9%. Besides, the Potency entry in test [2], in test [3] and in test [4] was “inactive” throughout.
With `CCCCNCC(O)c1ccc(O)cc1` (stereo unspecified), the max response in test [1] is 15.5%. Further, the Potency entry in test [2], in test [3] and in test [4] was “inactive” throughout.
As to `CNC1(c2ccccc2Cl)CCCCC1=O` (stereo unspecified), the max response in test [1] is 16% and -7.76%. Moreover, the Potency result in test [2], in test [3] and in test [4] was “inactive” in each case.
As to `C#CC(C)(O)CC` (stereo unspecified), the max response in test [1] was 4.2%. The Potency result in test [2], in test [3] and in test [4] was “inactive” in each case.
On to `C[C@]12CCC(=O)C=C1C=C[C@@H]1[C@@H]2CC[C@@]2(C)[C@H]1CC[C@@]2(O)CCC(=O)O`, for which the max response in test [1] was 16.5%. Besides, the Potency result in test [2], in test [3] and in test [4] was “inactive” throughout.
Regarding `O=C1C[C@@H]2OCC=C3CN4CC[C@]56c7ccccc7N1[C@H]5[C@H]2[C@H]3C[C@H]46` (tested in a mixture with another compound), the max response in test [1] is 12.7% and 17.6%. Besides, the Potency entry in test [2], in test [3] and in test [4] was “inactive” throughout.
With `c1cc2c(c(NC3=NCCN3)c1)CCCC2`, the max response in test [1] was -7.43%. Further, the Potency entry in test [2], in test [3] and in test [4] was “inactive” in each case.
As for `CC(C)CCC(=O)O[C@H]1CC[C@H]2[C@@H]3CCC4=CC(=O)CC[C@]4(C)[C@H]3CC[C@]12C`, the max response in test [1] is 13.7%. In addition, the Potency entry in test [2] and in test [3] was “inactive” throughout. In test [4], the Potency was 7.31 µM (active).
With `COc1ccc2c3c1O[C@H]1C(=O)CC[C@H]4[C@@H](C2)N(C)CC[C@]314`, the max response in test [1] was 13%. Further, the Potency result in test [2], in test [3] and in test [4] was “inactive” each time.
In the case of `CCCCCCCCCC(=O)O[C@H]1CC[C@H]2[C@@H]3CCC4=CC(=O)CC[C@]4(C)[C@H]3CC[C@]12C`, the max response in test [1] was 4.27%. Further, the Potency entry in test [2] and in test [3] was “inactive” each time. In addition, the Potency in test [4] is 16.4 µM (active).
Take `C[N+]1([O-])[C@@H]2CC(OC(=O)[C@H](CO)c3ccccc3)C[C@H]1[C@@H]1O[C@@H]12` (stereo partly specified): the max response in test [1] is 4.15% and -13.5%. Besides, the Potency entry in test [2], in test [3] and in test [4] was “inactive” in each case.
Turning to `CNC(C)C(O)c1ccc(O)cc1` (stereo unspecified), the max response in test [1] was -4.84% and 8.32%. Also, the Potency entry in test [2], in test [3] and in test [4] was “inactive” in each case.
For `C[C@]12C=CC(=O)C=C1CC[C@@H]1[C@@H]2CC[C@]2(C)OC(=O)CC[C@@H]12`, in test [1], the max response is -1.22%. In addition, the Potency entry in test [2], in test [3] and in test [4] was “inactive” each time.

The record behind these values is PubChem BioAssay (NCATS).
